{"source": "PubChem BioAssay (Tox21)", "note": "“And” between values parts separate entries of the source, which are not always exact repeats. Identical values can stand only once. Inconclusive results are not listed. Entries that show only a call come without a potency. The source holds several records for some structures; these can differ, active in one and inactive in another. The source made the active and inactive calls. Calls come from the whole dose curve; as a rule, active = well fitted cell-killing curve with a large enough effect in the repeat runs; inconclusive = weak or mixed curves, or effect the other way; inactive = flat fitted curve, though single readings scatter. Potency is the fitted concentration of half-maximal effect.", "data": [{"assay": "qHTS RealTime-Glo MT Cell Viability Assay in HEK293 cells - 24 hour (AID 1224886); note: nearly all actives have a fitted effect of over 50% in size; for activity change, negative = cytotoxicity: top concentration of the series differs between compounds", "details": "RealTime-Glo luminescence; series mostly up to 76.8 µM; activity change, negative = cytotoxicity: at the top concentration", "description": "National Center for Advancing Translational Sciences [NCATS]\nNIH Chemical Genomics Center [NCGC]\nU.S. Environmental Protection Agency [EPA]\nNational Institutes of Environmental Health Sciences [NIEHS]\nNational Toxicology Program [NTP]\nU.S. Food and Drug Administration [FDA]\nMeasure of cell viability is critical in the cell-base assay. Analysis of cell viability is necessary for the characterization of cell responses to cytotoxic drugs and environmental stress. A RealTime-Glo MT Cell Viability Assay to monitor cell viability in real time of continues cell culture during 40 hours of compound treatment was used to screen Tox21 10K library compounds in Hek293 cells. The RealTime-Glo MT Cell Viability Assay is a nonlytic, homogeneous, bioluminescent method to measure cell viability in real time using a simple, plate-based method. The assay involves adding NanoLuc luciferase and a cell-permeant prosubstrate to cells in culture. Viable cells reduce the proprietary prosubstrate to generate a substrate for NanoLuc luciferase. This substrate diffuses from cells into the surrounding culture medium, where it is rapidly used by the NanoLuc Enzyme to produce a luminescent signal. The signal correlates with the number of viable cells, making the assay well suited for cytotoxicity studies.\nTox21 Assay Protocol Summary:\nThe mixture of Hek293 cell suspension and reagents were dispensed at 600cells/6 ul/well in 1536-well tissue culture treated black solid bottom plates using a Multidrop dispenser. After the assay plates were incubated at a 37 C/5% CO2 incubator for 5 hours, 23 nL of compounds dissolved in DMSO, positive and negative controls was transferred to the assay plate by a pintool work station. The plates were incubated at 37 C for 40 hours. The luminescence intensity were measured at 0h, 8h, 16h, 24h, 32h and 40h time points using ViewLux plate reader during compound treatment.", "values": [{"smiles": "Nc1ccncc1", "Potency": "inactive"}, {"smiles": "Nn1cnnc1", "Potency": "inactive"}, {"smiles": "O=[N+]([O-])c1ccc(O)c([N+](=O)[O-])c1", "activity change, negative = cytotoxicity": "-11.4% (inactive)"}, {"smiles": "CCCCOCCOP(=O)(OCCOCCCC)OCCOCCCC", "activity change, negative = cytotoxicity": "-14% (inactive)"}, {"smiles": "ClC1C(Cl)C(Cl)C(Cl)C(Cl)C1Cl", "note": "(stereo not given)", "Potency": "inactive and 49 µM (active)"}, {"smiles": "CC(O)CCO", "note": "(stereo not given)", "Potency": "inactive"}, {"smiles": "C[C@]12CCC(=O)C[C@@H]1CC[C@@H]1[C@@H]2CC[C@]2(C)[C@@H](O)CC[C@@H]12", "Potency": "21.6 µM (active)"}, {"smiles": "Oc1cc(Cl)ccc1Oc1ccc(Cl)cc1Cl", "Potency": "22.4 µM (active) and 23.9 µM (active)"}, {"smiles": "C=C(C)C(=O)OCC1CO1", "note": "(stereo not given)", "Potency": "inactive"}, {"smiles": "CCC(C)c1ccc(O)cc1", "note": "(stereo not given)", "Potency": "inactive"}, {"smiles": "O=P(O)(O)CCCl", "Potency": "inactive"}, {"smiles": "N#Cc1cc(Br)c(O)c(Br)c1", "Potency": "inactive"}, {"smiles": "COP(=O)(OC)OC", "Potency": "inactive"}, {"smiles": "O=[N+]([O-])c1cccc2ccccc12", "Potency": "inactive"}, {"smiles": "O=c1oc2ccccc2c(O)c1C(CC(O)c1ccc(-c2ccc(Br)cc2)cc1)c1ccccc1", "note": "(stereo not given)", "Potency": "inactive"}, {"smiles": "C1=Cc2cccc3cccc1c23", "activity change, negative = cytotoxicity": "3.11% (inactive)"}, {"smiles": "Nc1ccc(Cl)c(Cl)c1", "activity change, negative = cytotoxicity": "-2.83% (inactive)"}, {"smiles": "Clc1nc(Cl)nc(Cl)n1", "Potency": "inactive"}, {"smiles": "NNC(=S)NN", "Potency": "inactive"}, {"smiles": "CC(C)(c1cc(Cl)c(O)c(Cl)c1)c1cc(Cl)c(O)c(Cl)c1", "Potency": "inactive"}, {"smiles": "Nc1c(Cl)cc([N+](=O)[O-])cc1Cl", "activity change, negative = cytotoxicity": "-13.2% (inactive)"}, {"smiles": "CCOCN(C(=O)CCl)c1c(C)cccc1CC", "Potency": "inactive"}, {"smiles": "C[C@]12CCC(=O)C(O)=C1CC[C@@H]1[C@@H]2CC[C@]2(C)C(=O)CC[C@@H]12", "activity change, negative = cytotoxicity": "-8.96% [at 35.3 µM] (inactive)"}, {"smiles": "Cc1cc(Cl)ccc1OCCCC(=O)O", "Potency": "inactive"}, {"smiles": "CCC(C)c1cc([N+](=O)[O-])cc([N+](=O)[O-])c1O", "note": "(stereo not given)", "activity change, negative = cytotoxicity": "6.04% (inactive)"}, {"smiles": "C#C[C@]1(O)CC[C@H]2[C@@H]3CCC4=CC(=O)CC[C@]4(C)[C@H]3CC[C@@]21C", "Potency": "inactive"}, {"smiles": "CN(C)C(=O)Nc1ccc(Cl)cc1", "Potency": "inactive"}, {"smiles": "N#CC(Br)Br", "activity change, negative = cytotoxicity": "4.7% (inactive)"}, {"smiles": "Nc1cccnc1", "Potency": "inactive"}, {"smiles": "CCCCCCCCC(=O)NCc1ccc(O)c(OC)c1", "Potency": "inactive"}, {"smiles": "Oc1c(Cl)c(Cl)c(Cl)c(Cl)c1Cl", "activity change, negative = cytotoxicity": "-20.6% [at 35.3 µM] (inactive)"}, {"smiles": "COP(=S)(OC)Oc1cc(Cl)c(Cl)cc1Cl", "Potency": "inactive"}, {"smiles": "Cc1c(COC(=O)[C@@H]2[C@H](/C=C(\\Cl)C(F)(F)F)C2(C)C)cccc1-c1ccccc1", "Potency": "21.4 µM (active)"}, {"smiles": "CCOc1cc(C=O)ccc1O", "Potency": "inactive"}, {"smiles": "CNC(=O)Oc1cccc2c1OC(C)(C)O2", "Potency": "inactive"}, {"smiles": "CC(C)(C)c1ccccc1O", "activity change, negative = cytotoxicity": "-2.66% (inactive)"}, {"smiles": "CCN(N=O)C(N)=O", "Potency": "inactive"}, {"smiles": "CC(C)NC(C)C", "Potency": "inactive"}, {"smiles": "COc1ccc(C(CN(C)C)C2(O)CCCCC2)cc1", "note": "(stereo not given)", "Potency": "inactive"}, {"smiles": "O=S(=O)(Oc1ccc(Cl)cc1)c1ccc(Cl)cc1", "Potency": "inactive"}]}]}
